Assay outcomes: PubChem BioAssay, several laboratories
Autophagy mod – modulators of autophagy; calls only at 10 µM (by protocol); AID 463193; hit rate 0.98% among 190,000; MEF GFP-LC3 puncta imaging; test concentration mostly 10 µM;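 active means percentage of spot-positive cells more than 3 SD above its plate mean, without a fluorescence outlier flag or 80% toxicity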;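 further: spot-positive cell cutoff set from DMSO-treated cells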
bCat KO growth – beta-catenin-lacking colon tumor cell growth suppression. HCT116 beta-catenin knockout viability, CellTiter-Glo, 60 h; stronger effect = lower value. viability, % at 10 µM. hit rate 1.5% among 140,000. AID 818;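 active means viability at or under a set limit, the compound median less 4 SD, cut at about 6% in these data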;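 further: 0% = Hyamine 1622 control at 20 µM and 100% = untreated cell control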
HCT116 PTEN-null – suppresses growth of cells with PTEN deletion. HCT116 PTEN-null viability, CellTiter-Glo, 60 h; stronger effect = lower value. viability, % at 10 µM. hit rate 1.2% among 140,000. AID 827;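 active means viability at or below a set limit, 4 SD under the median of all tested compounds, cut at about 3.7% in these data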;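 further: PTEN knockout HCT116 line with beta catenin targeted HCT116 as companion control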
INS promoter inh – TRM-6 insulin promoter activity inhibition. inhibition, % at 2 µM. TRM-6 cells (human fetal islet line), insulin promoter-eGFP reporter, imaging; reporter expression induced with tamoxifen. hit rate 0.9% among 130,000;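 active means inhibition above the mean plus 3 SD, with well images judged a real hit on visual review, cut at about 60% in these data, passing the limit was not always enough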
Insulin prom up – MIN6 insulin promoter up-regulation. MIN6 insulin promoter-GFP reporter, high-content imaging; stronger effect = higher value. z-score at 5 µM. hit rate 0.3% among 190,000. AID 1625;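 active means z-score above 3 at 5 µM with at least 500 cells counted in the well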
Lmaj promast – Leishmania major promastigote growth inhibition; Leishmania major promastigotes, resazurin fluorescence viability; inhibition, % at 10 µM; hit rate 9% among 200,000; in the data active means inhibition above about 50%;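 further: promastigotes grown with compound for 44 hours at 28 °C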
* marks the source's active call; other numbers are inactive results; i = inactive; ? = inconclusive; . = no result shown; + = active, no number. Rows were chosen to be rich in hits. Some 9.6% of all compounds tested hit in one or more screens of this group.

SMILES	Autophagy mod	bCat KO growth	HCT116 PTEN-null	INS promoter inh	Insulin prom up	Lmaj promast
CCOc1ccc2c(c1)C(c1ccc(C)cc1)=NNC(c1ccc(OC)cc1)=N2	i	97	77	.	-0.32	36
CCOc1ccccc1CN1CCN(Cc2cccc3c2OCO3)CC1CCO (stereo unspecified)	i	.	.	.	0.25	21
COc1ccc(NC(=O)c2cccc(Oc3ccc([N+](=O)[O-])cc3Cl)c2)cc1	i	14	16	22	.	-5
O=C(/C=C/c1ccccc1)NC1CC2CCC1C2 (stereo unspecified)	i	94	97	-16	-0.12	53*
COc1ccc(C(CNC(=O)c2oc3ccc(Br)cc3c2C)N2CCCCC2)cc1 (stereo unspecified)	i	.	.	-36	.	60*
Oc1ccc(CNc2ccccc2F)c2cccnc12	i	16	13	.	-0.15	73*
c1ccc(C2CCC3(CC2)Oc2ccccc2C2CC(c4cccnc4)=NN23)cc1 (stereo unspecified)	i	89	81	-34	-0.16	89*
COc1cccc(CN2CCN(Cc3nc4c(s3)CCCC4)CC2CCO)c1 (stereo unspecified)	i	.	.	11	.	17
Cc1ccc(Cl)cc1NC(=S)N(Cc1ccccc1)Cc1cccnc1	i	.	.	.	-0.84	99*
O=C(/C=C/Sc1ccccc1)c1ccccc1	i	2.1*	1.4*	-32	0.05	59*
Cc1ccc(Cn2nnnc2CN2CCC(c3nc4ccc(Cl)cc4[nH]3)CC2)cc1	i	23	14	.	-2.2	55*
CCOc1ccccc1-c1nc(C(N)=O)c2[nH]c(=O)n(-c3cccc(C)c3)c2n1	i	75	66	-29	-0.03	64*
CCOc1cc(CNc2ccc(O)cc2)cc(Br)c1OCc1ccccc1F	i	4.0*	5	8	-0.8	80*
CS(=O)(=O)N1CCN(c2ccccc2NC(=O)c2ccc(-c3ccc(Cl)cc3Cl)o2)CC1	i	67	69	-33	-1	91*
Cc1cccc2cc(C#N)c(N3CCN(C)CC3)nc12	i	85	84	50	-0.75	18
Cc1ccc(C(C)(C)C)c(OCCOCCN2CCCC2)c1	i	63	60	4	-0.16	96*
Nc1cccnc1Sc1cc(Cl)cc(Cl)c1	i	100	91	90*	0.34	-3
CCc1cccc2c(SC(C)C(=O)NCC3CCCO3)nc(-c3ccccc3)nc12 (stereo unspecified)	i	78	81	4	-0.21	19
Cc1ccc(-c2csc(=Nc3cccnc3)n2CCCN2CCCC2=O)cc1C	i	91	93	.	.	19
O=C(C1CCN(c2ccc(N3CCOCC3)nn2)CC1)N1CCc2ccccc2C1	i	96	103	36	-0.47	95*
Cc1ccc(NC(=S)NC(NC(=O)c2ccccc2)C(Cl)(Cl)Cl)c(C)c1 (stereo unspecified)	i	29	19	-22	1.2	96*
CSc1ccc(CN2CCC(C(=O)NCc3ccc(C)cc3)CC2)cc1	i	.	.	.	-0.16	92*
CN1CCC(N(C)CC(=O)Nc2cccc(Oc3ccccc3)c2)CC1	i	80	84	.	.	96*
Cc1n[nH]c(C)c1S(=O)(=O)N1CCCC(C(=O)N2CCN(c3ccc(Cl)cc3)CC2)C1 (stereo unspecified)	i	62	54	.	-3.2	52*
N#CC(C#N)=Cc1cccn1-c1ccc(S(N)(=O)=O)cc1	i	.	.	.	1	0
SMILES	Autophagy mod	bCat KO growth	HCT116 PTEN-null	INS promoter inh	Insulin prom up	Lmaj promast
CCc1cccc(C)c1NC(=O)c1ccc(CN2CCc3ccccc3C2)cc1	i	76	73	41	-0.42	66*
COc1ccccc1NC(=O)N(Cc1cc2cc(OC)c(OC)cc2[nH]c1=O)CC1CCCO1 (stereo unspecified)	i	77	70	12	-0.74	-4
CN1CCN(C(=S)NC(=O)c2ccc(C(C)(C)C)cc2)CC1	i	98	105	67*	0.05	-9
COc1ccc(N2C(=O)CC(SCc3ccc(Cl)cc3)C2=O)cc1 (stereo unspecified)	.	.	.	.	0.1	.
O=C(NCC(c1cccnc1)N1CCN(c2ccccc2F)CC1)C1CCCCC1 (stereo unspecified)	i	82	88	-14	-0.36	71*
CC1(C)CC(=O)C(CC(=O)Nc2ccc(S(N)(=O)=O)cc2)=C(O)C1	i	92	93	56	0.24	0
COc1cc(OC)cc(C(=O)NC(C(=O)O)C23CC4CC(CC(C4)C2)C3)c1 (stereo unspecified)	i	.	.	47	-0.51	-4
O=C(NCc1ccncc1)C(=O)NCC(c1ccco1)N1CCN(c2ccccc2)CC1 (stereo unspecified)	i	.	.	.	-0.9	4
Clc1ccc2c(NCc3ccco3)ncnc2c1	i	60	58	79*	.	20
CC(C)CCn1nnnc1C(c1ccc(F)cc1)N1CCC(C(N)=O)CC1 (stereo unspecified)	i	98	91	31	0.44	-6
Cc1ccc(NC(=O)CSc2nnc3ccccn23)cc1S(=O)(=O)N1CCOCC1	i	.	.	.	0.34	-2
CC(C)(C)C(=O)/C=c1\[nH]c(=O)/c(=C\c2ccccc2F)s1	i	.	.	.	-0.09	22
O=c1cc(C(Cl)(Cl)Cl)oc2c1ccc1ccccc12	+	2.5*	2.6*	58	-3.8	98*
CCOC(=O)CN1C(=O)C(O)(c2c(C)[nH]c3ccccc23)c2ccccc21 (stereo unspecified)	i	88	74	-12	-0.29	4
CCOc1cccc(C(=O)NC(c2ccccc2)C(C)C)c1 (stereo unspecified)	i	.	.	.	0.54	57*
FC(F)(F)c1ccc2c(c1)nc1n2CCCC1	i	87	97	73*	0.39	-6
Cc1ccc2nc3sc(C(=O)NCc4ccco4)c(N)c3cc2c1	i	52	66	-6	.	0
COc1ccc(-c2nnc(SC(C(=O)c3c[nH]c4ccccc34)c3ccccc3)n2N)cc1OC (stereo unspecified)	i	73	69	0	-0.14	57*
CC(=S)/C=C1\Sc2ccccc2N1C	i	71	80	.	?	99*
CCn1c(=O)cc(SCC(=O)N2CCN(c3ccccn3)CC2)c2ccccc21	i	81	85	15	0.42	5
O=C1CN(C(=O)COC(=O)c2ccccc2NC(=O)c2ccco2)c2ccccc2N1	i	94	96	-6	-0.32	-2
Cc1ccc(C(=O)Nc2ccc3cn[nH]c3c2)cc1S(=O)(=O)N1CCCCC1	i	73	61	15	-0.13	50*
O=C(NC(N1CCOCC1)C(Cl)(Cl)Cl)c1ccccc1Cl (stereo unspecified)	i	.	.	.	0.43	1
CCCC(C)C(=O)Nc1nc(C)c(-c2csc(Nc3cc(OC)ccc3OC)n2)s1 (stereo unspecified)	i	63	48	7	-2.4	84*
Cn1c(=O)c2c(nc(N3CCc4ccccc4C3)n2Cc2ccccc2F)n(C)c1=O	i	90	88	0	.	47
Cc1cc(NC(=O)CSc2nc3c(sc4ccccc43)c(=O)n2CCCN2CCOCC2)n[nH]1	+	12	91	-21	0.16	2
